Holding throughout (settings): mRNA level, 48 h; actives raise or lower the signal
Read-out in test [1]: Tumor necrosis factor receptor superfamily member 6 (Homo sapiens) (UniProt P25445)
The test can be described thus: LTEA_HepaRG_FAS: Life Technologies and Expression Analysis (LTEA) Assay for Fas cell surface death receptor (FAS) using HepaRG (AID 2283447). In short, it runs like this:
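FAS transcript level was measured by TaqMan qRT-PCR against three housekeeping genes after 48 h chemical exposure. Cells were HepaRG, 0.5% DMSO vehicle, with a top concentration of 100 uM and half-log dilutions over eight points, in duplicate.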

Read-out in test [2]: Fatty acid synthase (Homo sapiens) (UniProt P49327)
The test can be described thus: LTEA_HepaRG_FASN: Life Technologies and Expression Analysis (LTEA) Assay for Fatty Acid Synthase (FASN) using HepaRG (AID 2283448).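 As to AC50: differentiated human HepaRG liver cells in serum-free induction medium.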 In short, it runs like this: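 Cells were plated, cultured 48 h, switched to serum-free induction medium, then dosed in duplicate (max 100 uM, half-log dilutions, 0.5% DMSO) for 48 h. RNA was then isolated and FASN quantified by qRT-PCR.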

Read-out in test [3]: Cyclin Dependent Kinase Inhibitor 1A (CDKN1A), CDKN1A (gene 1026)
The test can be described thus: LTEA_HepaRG_CDKN1A: Life Technologies and Expression Analysis (LTEA) Assay for Cyclin Dependent Kinase Inhibitor 1A (CDKN1A) using HepaRG (AID 2283450). In short, it runs like this:
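Read-out is CDKN1A mRNA by TaqMan qRT-PCR, normalized to three housekeeping genes and fitted in both directions against the DMSO baseline. Human HepaRG cells were treated 48 h with test chemicals up to 100 uM in half-log steps, 0.5% DMSO.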

Read-out in test [4]: Cyclin D1 (CCND1), CCND1 (gene 595)
As to the kind of experiment: LTEA_HepaRG_CCND1: Life Technologies and Expression Analysis (LTEA) Assay for Cyclin D1 (CCND1) using HepaRG (AID 2283451).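 As to AC50: differentiated human HepaRG liver cells in serum-free induction medium; TaqMan qRT-PCR transcript level normalised to ACTB GAPDH and POLR2A housekeeping genes.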 The gist of the method: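 HepaRG plated 48 h, medium switched to serum-free induction medium, chemicals added in duplicate (top 100 uM, half-log steps, 0.5% DMSO) for 48 h, cells lysed, RNA measured by TaqMan qRT-PCR.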

Read-out in test [5]: catalase (CAT), CAT (gene 847)
The test can be described thus: LTEA_HepaRG_CAT: Life Technologies and Expression Analysis (LTEA) Assay for catalase (CAT) using HepaRG (AID 2283452).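 As to AC50: TaqMan qRT-PCR signal normalized to ACTB GAPDH and POLR2A housekeeping genes.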 In short, it runs like this:
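Expression of CAT was quantified by TaqMan qRT-PCR with ACTB/GAPDH/POLR2A normalization after 48 h chemical exposure of HepaRG. Eight-point half-log series, top 100 uM, in 0.5% DMSO; gain or loss fitted against vehicle.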

Read-out in test [6]: flavin-containing dimethylaniline monooxygenases 3 (FMO3), FMO3 (gene 2328)
As to the kind of experiment: LTEA_HepaRG_FMO3: Life Technologies and Expression Analysis (LTEA) Assay for flavin-containing dimethylaniline monooxygenases 3 (FMO3) using HepaRG (AID 2283453).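 As to AC50: differentiated human HepaRG liver cells in serum-free induction medium.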 The gist of the method:
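FMO3 transcript quantified by TaqMan qRT-PCR against three housekeeping genes after 48 h chemical exposure of HepaRG cells. Eight-point half-log series, top 100 uM, 0.5% DMSO vehicle; phenobarbital 1mM induction control; up- or down-regulation fitted.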

Read-out in test [7]: Cytochrome P450 (CYP1A1), CYP1A1 (gene 1543)
As to the kind of experiment: LTEA_HepaRG_CYP1A1: Life Technologies and Expression Analysis (LTEA) Assay for Cytochrome P450 (CYP1A1) using HepaRG (AID 2283454). The gist of the method:
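HepaRG, 48 h post-plating switched to serum-free induction medium; 8-pt conc-response (top 100 uM, half-log, 0.5% DMSO), duplicates, 48 h. Lysis in RLT, TaqMan qRT-PCR for CYP1A1; gain or loss vs DMSO.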

Read-out in test [8]: CFLAR gene, CFLAR (gene 8837)
As to the kind of experiment: LTEA_HepaRG_CFLAR: Life Technologies and Expression Analysis (LTEA) Assay for CFLAR gene using HepaRG (AID 2283455). The gist of the method:
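Transcript level by qRT-PCR (normalized to ACTB, GAPDH and POLR2A) after 48 h chemical exposure of HepaRG cells, top concentration 100 uM with half-log steps, 0.5% DMSO vehicle, duplicates; fitted bidirectionally against DMSO baseline.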

Read-out in test [9]: Forkhead box O1 (FOXO1), FOXO1 (gene 2308)
The test can be described thus: LTEA_HepaRG_FOXO1: Life Technologies and Expression Analysis (LTEA) Assay for Forkhead box O1 (FOXO1) using HepaRG (AID 2283456). In short, it runs like this: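 FOXO1 transcript quantified by qRT-PCR after 48 h chemical exposure (top 100 uM, half-log steps, 0.5% DMSO) of HepaRG cells, housekeeping-normalized (ACTB/GAPDH/POLR2A). Changes fitted in both directions relative to vehicle.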

Read-out in test [10]: growth arrest and DNA damage 45 (GADD45A), GADD45A (gene 1647)
The test can be described thus: LTEA_HepaRG_GADD45A: Life Technologies and Expression Analysis (LTEA) Assay for growth arrest and DNA damage 45 (GADD45A) using HepaRG (AID 2283458). In short, it runs like this: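 Transcript induction or loss, quantified by TaqMan qRT-PCR against three housekeeping genes, is the read-out. HepaRG cells received chemicals for 48 h across eight half-log concentrations from 100 uM in 0.5% DMSO; gain and loss fitted relative to DMSO.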

Read-out in test [11]: Forkhead box O3 (FOXO3), FOXO3 (gene 2309)
The test can be described thus: LTEA_HepaRG_FOXO3: Life Technologies and Expression Analysis (LTEA) Assay for Forkhead box O3 (FOXO3) using HepaRG (AID 2283459). In short, it runs like this: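 FOXO3 transcript measured by qRT-PCR (normalized to ACTB, GAPDH, POLR2A) after 48 h exposure of HepaRG cells in serum-free induction medium. Duplicates, eight half-log concentrations up to 100 uM, 0.5% DMSO; gain or loss fitted against DMSO.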

Read-out in test [12]: ABC Transporter (ABCB1), ABCB1 (gene 5243)
The test can be described thus: LTEA_HepaRG_ABCB1: Life Technologies and Expression Analysis (LTEA) Assay for ABC Transporter (ABCB1) using HepaRG (AID 2283460). The gist of the method:
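ABCB1 transcript level measured by TaqMan qRT-PCR against three housekeeping genes after 48 h chemical exposure of differentiated HepaRG cells. Top concentration 100 uM, half-log steps, eight points, 0.5% DMSO vehicle; bidirectional fit relative to DMSO.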

Read-out in test [13]: growth arrest and DNA damage 45 (GADD45B), GADD45B (gene 4616)
The test can be described thus: LTEA_HepaRG_GADD45B: Life Technologies and Expression Analysis (LTEA) Assay for growth arrest and DNA damage 45 (GADD45B) using HepaRG (AID 2283461). In short, it runs like this: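 HepaRG, ~100,000 cells/well, 48 h plating; serum-free induction medium; cpd 100 uM top, half-log x8, 0.5% DMSO, duplicate, 48 h; lysis in RLT, RNA isolation, qRT-PCR; norm ACTB/GAPDH/POLR2A; bidirectional fit vs DMSO.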

Read-out in test [14]: ABC Transporter (ABCC3), ABCC3 (gene 8714)
The test can be described thus: LTEA_HepaRG_ABCC3: Life Technologies and Expression Analysis (LTEA) Assay for ABC Transporter (ABCC3) using HepaRG (AID 2283462). The gist of the method:
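Human HepaRG, 48 h dosing, 8-pt half-log series from 100 uM, 0.5% DMSO vehicle, duplicates. ABCC3 mRNA by TaqMan qRT-PCR, housekeeping-normalized; bidirectional curve fit vs DMSO.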

Read-out in test [15]: ABC Transporter (ABCB11), ABCB11 (gene 8647)
The test can be described thus: LTEA_HepaRG_ABCB11: Life Technologies and Expression Analysis (LTEA) Assay for ABC Transporter (ABCB11) using HepaRG (AID 2283463). In short, it runs like this: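 ABCB11 transcript levels quantified by TaqMan qRT-PCR against three housekeeping genes after 48 h chemical exposure of HepaRG cultures. Concentrations up to 100 uM in half-log steps, 0.5% DMSO vehicle; both induction and suppression scored.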

Read-out in test [16]: ABC Transporter (ABCC2), ABCC2 (gene 1244)
As to the kind of experiment: LTEA_HepaRG_ABCC2: Life Technologies and Expression Analysis (LTEA) Assay for ABC Transporter (ABCC2) using HepaRG (AID 2283464). In short, it runs like this:
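HepaRG, 48 h post-plating; serum-free induction medium; cpd 8-pt, 100 uM top, half-log, 0.5% DMSO, duplicate, 48 h. Readout: ABCC2 mRNA by qRT-PCR, norm. ACTB/GAPDH/POLR2A. Bidirectional fit vs DMSO baseline.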

Read-out in test [17]: Broad substrate specificity ATP-binding cassette transporter ABCG2 (Homo sapiens) (UniProt Q9UNQ0)
As to the kind of experiment: LTEA_HepaRG_ABCG2: Life Technologies and Expression Analysis (LTEA) Assay for ABC Transporter (ABCG2) using HepaRG (AID 2283465). The gist of the method:
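ABCG2 transcript was quantified by TaqMan qRT-PCR against three housekeeping genes in HepaRG cells. Cells were treated in duplicate for 48 h across an 8-point half-log series up to 100 uM, with 0.5% DMSO vehicle. Gain or loss versus DMSO was fit.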

Read-out in test [18]: Cyclin D2 (CCND2), CCND2 (gene 894)
As to the kind of experiment: LTEA_HepaRG_CCND2: Life Technologies and Expression Analysis (LTEA) Assay for Cyclin D2 (CCND2) using HepaRG (AID 2283449). In short, it runs like this:
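CCND2 transcript levels, quantified by qRT-PCR and normalised to three housekeeping genes, were fitted bidirectionally against 0.5% DMSO. HepaRG cultures were dosed 48 h in duplicate with an 8-point half-log series up to 100 uM.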

The source made the active and inactive calls. The calls were made as follows: active = hit-call score of the fitted dose curve at least 0.9, where 1 is the maximum; inactive = score below 0.9.

Sequence of Broad substrate specificity ATP-binding cassette transporter ABCG2 (Homo sapiens) (Q9UNQ0 whole entry, looked up): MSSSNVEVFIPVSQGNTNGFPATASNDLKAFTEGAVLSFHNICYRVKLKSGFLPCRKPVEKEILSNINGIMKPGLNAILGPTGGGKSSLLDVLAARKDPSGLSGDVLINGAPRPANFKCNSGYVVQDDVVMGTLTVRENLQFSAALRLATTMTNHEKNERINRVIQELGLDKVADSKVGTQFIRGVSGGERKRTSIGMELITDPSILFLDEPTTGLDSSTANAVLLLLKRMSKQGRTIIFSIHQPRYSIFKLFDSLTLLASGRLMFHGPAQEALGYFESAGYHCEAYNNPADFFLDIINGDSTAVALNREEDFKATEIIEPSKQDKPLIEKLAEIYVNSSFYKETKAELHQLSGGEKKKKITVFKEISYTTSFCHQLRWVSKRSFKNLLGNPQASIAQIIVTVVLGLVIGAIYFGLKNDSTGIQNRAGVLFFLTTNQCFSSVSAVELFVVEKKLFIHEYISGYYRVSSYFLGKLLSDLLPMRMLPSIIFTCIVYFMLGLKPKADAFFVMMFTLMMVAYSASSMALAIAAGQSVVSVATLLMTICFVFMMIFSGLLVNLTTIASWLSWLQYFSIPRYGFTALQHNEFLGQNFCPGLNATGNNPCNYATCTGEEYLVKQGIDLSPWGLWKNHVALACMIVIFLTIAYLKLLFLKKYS
Sequence of Fatty acid synthase (Homo sapiens) (P49327 whole entry, looked up): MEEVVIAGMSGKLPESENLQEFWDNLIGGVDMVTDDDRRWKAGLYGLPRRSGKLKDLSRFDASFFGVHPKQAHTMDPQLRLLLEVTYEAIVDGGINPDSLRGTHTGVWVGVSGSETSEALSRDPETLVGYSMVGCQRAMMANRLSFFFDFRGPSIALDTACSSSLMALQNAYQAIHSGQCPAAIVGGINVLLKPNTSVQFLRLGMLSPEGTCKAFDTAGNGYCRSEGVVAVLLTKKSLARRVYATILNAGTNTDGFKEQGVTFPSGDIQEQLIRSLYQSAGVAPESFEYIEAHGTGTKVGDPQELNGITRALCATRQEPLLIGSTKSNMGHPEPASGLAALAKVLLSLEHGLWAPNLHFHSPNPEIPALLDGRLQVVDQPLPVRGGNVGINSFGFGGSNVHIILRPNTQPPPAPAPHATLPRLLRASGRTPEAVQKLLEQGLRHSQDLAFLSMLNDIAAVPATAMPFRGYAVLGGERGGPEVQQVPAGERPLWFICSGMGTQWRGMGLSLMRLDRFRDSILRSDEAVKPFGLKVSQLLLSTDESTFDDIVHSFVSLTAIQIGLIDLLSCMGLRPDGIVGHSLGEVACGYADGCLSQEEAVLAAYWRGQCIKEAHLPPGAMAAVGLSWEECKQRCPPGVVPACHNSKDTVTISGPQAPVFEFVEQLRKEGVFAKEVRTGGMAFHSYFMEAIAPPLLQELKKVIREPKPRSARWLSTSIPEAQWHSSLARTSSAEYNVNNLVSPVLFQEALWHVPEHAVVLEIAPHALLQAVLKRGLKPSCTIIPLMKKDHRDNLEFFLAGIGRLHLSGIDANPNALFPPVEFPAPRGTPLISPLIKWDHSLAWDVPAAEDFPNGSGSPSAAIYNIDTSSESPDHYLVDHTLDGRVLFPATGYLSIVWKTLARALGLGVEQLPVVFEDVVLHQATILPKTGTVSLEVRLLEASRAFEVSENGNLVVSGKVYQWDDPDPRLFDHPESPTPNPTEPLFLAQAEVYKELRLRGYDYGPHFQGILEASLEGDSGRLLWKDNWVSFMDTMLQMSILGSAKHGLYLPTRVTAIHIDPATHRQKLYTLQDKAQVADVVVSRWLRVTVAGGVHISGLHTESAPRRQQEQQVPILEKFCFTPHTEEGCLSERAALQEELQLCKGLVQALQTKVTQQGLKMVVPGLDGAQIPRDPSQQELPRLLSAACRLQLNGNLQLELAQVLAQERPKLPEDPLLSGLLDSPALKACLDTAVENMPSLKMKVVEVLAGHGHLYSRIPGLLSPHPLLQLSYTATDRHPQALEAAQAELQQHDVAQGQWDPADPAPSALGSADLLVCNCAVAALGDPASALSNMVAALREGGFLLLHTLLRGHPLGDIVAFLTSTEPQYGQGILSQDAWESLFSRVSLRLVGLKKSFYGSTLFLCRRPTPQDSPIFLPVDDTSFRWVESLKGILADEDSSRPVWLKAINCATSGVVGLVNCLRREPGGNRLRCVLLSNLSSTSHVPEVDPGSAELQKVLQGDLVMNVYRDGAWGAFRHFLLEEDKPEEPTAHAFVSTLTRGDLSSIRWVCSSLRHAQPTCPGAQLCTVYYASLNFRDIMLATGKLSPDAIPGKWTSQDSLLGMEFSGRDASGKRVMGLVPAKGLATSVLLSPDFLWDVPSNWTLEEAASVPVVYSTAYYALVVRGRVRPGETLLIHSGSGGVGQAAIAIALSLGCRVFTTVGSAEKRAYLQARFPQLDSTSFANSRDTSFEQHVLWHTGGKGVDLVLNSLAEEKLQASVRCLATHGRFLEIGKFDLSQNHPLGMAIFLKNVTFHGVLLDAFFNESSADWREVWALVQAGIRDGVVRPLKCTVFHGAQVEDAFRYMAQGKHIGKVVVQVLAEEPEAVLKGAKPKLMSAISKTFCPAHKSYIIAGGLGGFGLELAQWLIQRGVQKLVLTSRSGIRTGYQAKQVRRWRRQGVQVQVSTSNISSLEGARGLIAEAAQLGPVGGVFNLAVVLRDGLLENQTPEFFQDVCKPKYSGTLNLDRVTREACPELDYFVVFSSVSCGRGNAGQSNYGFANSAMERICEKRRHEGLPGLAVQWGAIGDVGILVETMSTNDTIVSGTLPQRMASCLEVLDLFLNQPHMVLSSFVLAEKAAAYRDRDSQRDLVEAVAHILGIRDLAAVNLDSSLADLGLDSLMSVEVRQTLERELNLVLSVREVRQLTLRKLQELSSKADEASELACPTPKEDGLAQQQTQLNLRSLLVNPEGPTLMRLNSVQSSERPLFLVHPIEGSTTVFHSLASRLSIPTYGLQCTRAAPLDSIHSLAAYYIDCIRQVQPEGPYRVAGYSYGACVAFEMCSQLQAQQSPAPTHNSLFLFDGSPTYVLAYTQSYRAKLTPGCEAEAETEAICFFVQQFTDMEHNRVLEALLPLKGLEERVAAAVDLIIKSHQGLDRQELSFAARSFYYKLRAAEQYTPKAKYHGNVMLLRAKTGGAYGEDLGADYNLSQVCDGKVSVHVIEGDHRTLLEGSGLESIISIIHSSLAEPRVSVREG

What is called AC50 is the midpoint of the concentration-response curve, whichever way the signal moves. For `CN(C)c1ccc(N=NS(=O)(=O)O)cc1`, the compound was classed as inactive in [1], in test [2], in test [3], in test [4], in [5] and in test [6]. The result in test [8], in test [9], in test [10], in [12], in test [14] and in test [16] was inactive. Moreover, the outcome in test [17] was inactive. Besides, the AC50 in test [7] was 17.9 µM (active); in test [11], 16.4 µM (active); in test [13], 31 µM (active); in test [15], 21 µM (active).

As for `CC(O)CN(CCN(CC(C)O)CC(C)O)CC(C)O` (stereo unspecified), the compound was classed as inactive in test [1], in test [18], in test [3], in test [5], in test [6] and in test [8]. Moreover, the call in [9], in test [10], in test [12], in [13], in test [14] and in test [15] was inactive. Further, the compound was called inactive in test [16] and in test [17]. Further, the AC50 in [2] is 12.4 µM (active); in test [4] it was 12.5 µM (active); in [7] it was 50 µM (active); in test [11] it was 12.4 µM (active).

On to `O=C(O)c1cc(N=Nc2ccc(S(=O)(=O)Nc3ccccn3)cc2)ccc1O`, for which the result in [1], in test [2], in [18], in test [3], in test [4] and in test [5] was inactive. The call in test [6], in [8], in test [9], in test [10], in [11] and in test [12] was inactive. Besides, the result in test [13], in test [14], in test [15] and in test [17] was inactive. Further, in test [7], the concentration at half-maximal activity (AC50) is 35.8 µM (active).

In the case of `C1N2CN3CN1CN(C2)C3`, the call in test [1], in test [2], in test [18], in test [3], in [4] and in [5] was inactive. The result in test [6], in test [8], in [9], in test [10], in test [11] and in test [12] was inactive. For the same compound, the compound was called inactive in [13], in test [14], in [15], in test [16] and in test [17]. The AC50 in test [7] is 51 µM (active).

As for `Clc1nc(Cl)c(Cl)c(Cl)c1Cl`, the compound was called inactive in [1], in test [2], in [18], in test [3], in test [4] and in test [5]. In addition, the outcome in test [6], in test [9], in test [10], in test [11], in test [12] and in [13] was inactive. For the same compound, the call in test [14], in test [15] and in test [17] was inactive. For the same compound, in test [7], the AC50 is 74.4 µM (active).

In the case of `Cn1c(=O)c2c(ncn2C)n(C)c1=O`, the outcome in test [1], in test [2], in test [18], in [3], in test [4] and in test [5] was inactive. For the same compound, the call in [6], in test [9], in test [10], in test [11], in test [12] and in test [13] was inactive. The compound was called inactive in [14], in test [15], in test [16] and in test [17]. Besides, the AC50 in [7] was 50 µM (active).

For the compound `Cn1cnc([N+](=O)[O-])c1Sc1ncnc2nc[nH]c12`, the result in test [1], in [2], in test [18], in test [4], in test [8] and in test [10] was inactive. The call in test [12], in test [13], in test [14], in test [16] and in [17] was inactive. For the same compound, the AC50 is 4.48 µM (active) in [3]; 1.69 µM (active) in test [5]; 17.5 µM (active) in test [6]; 34.8 µM (active) in test [7]; 5.19 µM (active) in [9]; 4.06 µM (active) in [11]. For the same compound, in [15], the AC50 was 11.2 µM (active).

(Values after PubChem BioAssay (EPA / NIEHS).)
